# Experimental data from PubChem BioAssay.
# Assay: small-molecule binders of probe aLefty1, primary screen, biochemical, small-molecule microarray, 635/667 nm fluorescence (AID 1153);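 also: score merges spot fluorescence with signal-to-noise ratio from the scanned slide images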
# Conditions: higher = more signal
row,SMILES,composite z-score
1,COc1ccc(C(=O)Nc2ccc(CN3C(=O)[C@@]4(O[C@@H](CCn5cc([C@H](O)c6ccccc6)nn5)[C@H]([Si](C)(C)c5ccc(OC)cc5)[C@H]4C)c4ccccc43)cc2)cc1,0.191
2,O=C1c2ccccc2[C@@]2(Cc3ccccc3N(CCN3CCOCC3)C2=O)[C@H](c2ccc(CO)cc2)N1Cc1ccccc1,-0.0479
3,CC[C@@H]1C=C(C(=O)O)[C@H](c2ccco2)N1S(=O)(=O)c1ccc(C)cc1,-0.148
4,O=C1OCCC/C=C\[C@H]2OC34C=CCN(CCN5CCOCC5)C(=O)[C@H]3N(CCCO)C(=O)[C@@H]4C12 (stereo partly specified),-0.284
5,COC(=O)[C@@]1(Cc2ccccc2)[C@H]2c3cc(C(=O)N4CCCC4)n(Cc4nc5ccccc5[nH]4)c3C[C@H]2CN1C(=O)c1ccccc1,1.06
6,CC(C)c1ccc(NN2C(C(O)C(c3ccccc3)c3ccccc3)C=CC3C(=O)N(c4ccccc4)C(=O)C32)cc1 (stereo unspecified),0.497
7,C#CCN(Cc1ccccc1Br)C(/C=C/c1ccccc1)CO (stereo unspecified),-0.226
8,O=C1C2C=CC(C(O)c3c(F)cccc3Cl)N(Nc3ccccc3)C2C(=O)N1c1ccccc1 (stereo unspecified),0.547
9,NC(=O)[C@@H]1[C@H]2C(=O)O[C@H](c3ccccc3)[C@H](c3ccccc3)N2[C@H](c2ccc(O)cc2)[C@@]12C(=O)Nc1ccc(C#CC3(O)CCCCCC3)cc12,-0.0544
10,CCOC(=O)C[C@H]1[C@H](OC(=O)Cc2ccc3c(c2)OCO3)[C@@H](NC(=O)c2ccc3ccccc3c2)c2cc(OCCCO)ccc2N1C(=O)c1ccccc1,0.0479
11,CN(C)C(=O)[C@]1(Cc2ccccc2N=[N+]=[N-])N=C(c2ccc(OCCCO)cc2)O[C@@H]1c1ccccc1,0.112
12,COC(=O)c1c(CC[C@@H](CO)NC(=O)N[C@@H](C)Cn2cc(C3(O)CCCCC3)nn2)oc(C(C)=O)c1C(=O)OC,-0.0984
13,O=C1C2C=CC(C(O)c3ccc(F)cc3)N(Nc3ccccc3F)C2C(=O)N1c1ccccc1 (stereo unspecified),0.336
14,O=C(c1ccccc1)N1Cc2ccccc2[C@@H]2OC(c3ccc(OCCCO)cc3)=N[C@]2(Cc2ccccc2)C1=O,0.343
15,C=C(COC)/C(=C/C[C@H](OC(=O)c1ccncc1)c1ccc(OCCO)cc1)c1cnc2ccccc2c1,0.062
16,COCCOC(=O)N1C(=O)[C@@]2(c3cc(C#CCNC(N)=O)ccc31)[C@H](C(=O)NC[C@H](O)c1ccccc1)[C@H]1C(=O)O[C@H](c3ccccc3)[C@H](c3ccccc3)N1[C@@H]2c1ccccc1OCCO,1.28
17,COc1ccc([C@H]2C[C@H]3C(Br)=C[C@@H]2C(=O)[C@]32CO2)cc1,-0.294
18,C=CCOC(=O)[C@@H]1[C@H]2C(=O)O[C@H](c3ccccc3)[C@H](c3ccccc3)N2[C@H](c2ccc(OCCOC(=O)[C@@H]3C[C@@H]4C(=O)N[C@@H](Cc5ccccc5)C(=O)N4[C@@H]3c3ccc(O)cc3)cc2)[C@@]12C(=O)Nc1ccc(I)cc12,0.546
19,O=C1OCC=C[C@H]2OC34C=CCN(c5ccc6ccccc6c5)C(=O)[C@H]3N(CCCCCCO)C(=O)[C@@H]4[C@@H]12 (stereo partly specified),0.0839
20,[N-]=[N+]=Nc1ccccc1C[C@]1(C(N)=O)N=C(c2ccc(OCCCO)cc2)O[C@H]1c1ccccc1,0.228
21,O=C1OCCC/C=C\[C@H]2OC34C=CCN(Cn5nnc6ccccc65)C(=O)[C@H]3N(CCO)C(=O)[C@@H]4C12 (stereo partly specified),0.16
22,COc1cc2c(cc1OC)CN(C(=O)[C@H]1[C@@H]3C(=O)O[C@@H](c4ccccc4)[C@@H](c4ccccc4)N3[C@@H](c3ccc(O)cc3)[C@]13C(=O)Nc1ccc(C#CC4=CCCCC4)cc13)CC2,0.35
23,Cc1ccc(S[C@]2(C(=O)NCC(C)C)CC(=O)N(Cc3cc(C(F)(F)F)cc(C(F)(F)F)c3)[C@@H]2c2ccc(CO)cc2I)cc1,0.12
24,CCCC[C@@H]1C[C@H]1[C@@H](NC(=O)c1ccco1)c1ccc(C(=O)OC)cc1,-0.214
25,O=C1O[C@H](c2ccccc2)[C@H](c2ccccc2)N2[C@H]1[C@@H](C(=O)O)[C@]1(C(=O)Nc3ccc(C#CC4=CCCCC4)cc31)[C@H]2c1ccccc1OCCO,1.44
26,CC(=O)N1Cc2ccccc2C[C@@]2(COC(c3ccc(OCCCO)cc3)=N2)C1=O,0.611
